16 compounds from PubChem BioAssay can be followed below.

Unmarked numbers belong to inactive results. The rule behind the calls is not given here.

Pantothenate synthetase (Mycobacterium tuberculosis (strain ATCC 25618 / H37Rv)), sequence (P9WIL5 whole entry, looked up): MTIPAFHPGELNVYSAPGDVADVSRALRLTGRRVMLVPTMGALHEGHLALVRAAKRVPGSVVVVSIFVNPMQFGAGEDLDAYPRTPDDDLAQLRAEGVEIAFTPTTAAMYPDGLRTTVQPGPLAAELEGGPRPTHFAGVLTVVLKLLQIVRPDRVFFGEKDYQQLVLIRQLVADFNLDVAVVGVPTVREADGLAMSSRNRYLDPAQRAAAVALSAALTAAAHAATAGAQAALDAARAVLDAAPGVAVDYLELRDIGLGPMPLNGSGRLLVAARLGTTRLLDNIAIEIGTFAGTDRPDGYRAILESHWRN

This test addresses Pantothenate synthetase (Mycobacterium tuberculosis (strain ATCC 25618 / H37Rv)) (UniProt P9WIL5). Nature of the test: Recombinant Mtb pantothenate synthetase (PanC) inhibitors, coupled enzyme, confirmatory (AID 375).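 Note: 0% = full reaction with vehicle and 100% = no enzyme background.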 The conditions noted are these: coupled enzyme assay; at 10 µM, hits give high values.
The term inhibition denotes how much of the control response was suppressed. Regarding `CC(=O)C1=C(C)NC(C)=C(C(C)=O)C1c1cccs1`, the inhibition is 0%.
Turning to `CC1(C)CC(=O)C=C(Nc2ccc(OCC(F)(F)C(F)F)cc2)C1`, the inhibition is 5%.
The figure for `CC(CN1CCOCC1)(NS(=O)(=O)c1ccccc1)c1ccccc1` (stereo unspecified) is 1%.
Consider `COC(=O)Nc1nc2ccc(C(=O)c3ccccc3)cc2[nH]1`, for which the inhibition is 1%.
To `O=C1CSC(c2cn(-c3ccccc3)nc2-c2cccs2)N1CC1CCCO1` (stereo unspecified) belongs 2%.
To `CCOc1ccc2[nH]c(C)cc(=O)c2c1` belongs 0%; to `Cc1ccc(Nc2cc(C)nc3nnnn23)cc1`, 6%.
To `CCCC(=O)C1=C(N(C)c2ccccc2)CC(C)(C)C(C(=O)OC)C1=O` (stereo unspecified) belongs 1%; to `Cc1nnc(C)c2c(C)n(-c3ccc(Br)cc3)c(C)c12`, 0%; to `CC[C@]1(O)C[C@@H]2CN(CCc3c([nH]c4ccccc34)[C@@](C(=O)OC)(c3cc4c(cc3OC)N(C)[C@H]3[C@@](O)(C(=O)OC)[C@H](OC(C)=O)[C@]5(CC)C=CCN6CC[C@]43[C@@H]65)C2)C1`, 0%.
As to `O=c1c[n+]([O-])c2ccccc2n1OCc1c(F)cccc1F`, the inhibition was 4%.
To `O=C(c1ccc2c(c1)OCO2)N1CCCN(C(=O)c2ccc3c(c2)OCO3)CC1` belongs 0%; to `Cc1cc(C)c(C)c(S(=O)(=O)Nc2ccc(O)cc2)c1C`, 10%; to `C/C=C(\C)c1nnc(NC(=O)OCC)s1`, 0%.
To `O=C(Nc1ccc(N2CCOCC2)cc1)C1CC1` belongs 0%; to `Cc1oncc1C(=O)Nc1ccc(C(F)(F)F)cc1`, 8%.
